Screens from PubChem BioAssay.
The full list was thinned out, with hits kept by preference.
C diff HTS: inhibitors of Clostridium difficile growth; Clostridium difficile clinical isolate growth, OD600, 24 h; stronger effect = lower value; growth activity, negative = inhibition, % at 16 µg/mL (by protocol); actives 0.25% (n = 86,000);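 active = mean growth activity at or below -80% and every replicate also at or below -80%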;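 also: 0% = DMSO wells and -100% = levofloxacin 16 µg/mL wells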
The depositor's hits bear a star; ! = not confirmed by another sample.

`C[C@@H]1CN([C@@H](C)CO)C(=O)Cc2cc(N(C)C)ccc2O[C@H]1CN(C)C(=O)Nc1ccc(C(F)(F)F)cc1` gave C diff HTS -2.
For CN(C)CC(=O)N[C@@H]1CC[C@@H](CCNC(=O)Nc2ccc(C(F)(F)F)cc2)O[C@@H]1CO the results were C diff HTS -100*.
`CC(C)C#Cc1ccc([C@H]2[C@@H](CO)N3CCCCN(C(=O)Nc4ccccc4)C[C@@H]23)cc1` gave C diff HTS -11.
Screening CC(C)CC#Cc1ccc2c(c1)O[C@@H](CN(C)C(=O)Cc1ccccc1)[C@@H](C)CN([C@H](C)CO)S2(=O)=O returned C diff HTS -1.
For CCCC(=O)N1CC2(CN(C(=O)NC(C)C)C2)c2c(n(C)c3cc(OC)ccc23)[C@H]1CO the results were C diff HTS -2.
C[C@H](CO)N1C[C@H](C)[C@@H](CN(C)CC2CCCCC2)OCCCC[C@H](C)Oc2ccc(NC(=O)Nc3ccc(C(F)(F)F)cc3)cc2C1=O was read as C diff HTS -74.
`O=C(NC[C@@H]1N[C@@H](CO)[C@H]1c1ccc(C2=CCCCC2)cc1)c1cccc(F)c1` gave C diff HTS -81*.
For O=C(Nc1ccc(C(F)(F)F)cc1)N[C@H]1CC[C@@H](CCNC(=O)c2ccccc2F)O[C@@H]1CO the results were C diff HTS 1.
`C[C@@H]1CCCCO[C@@H](CN(C)CC2CC2)[C@H](C)CN([C@H](C)CO)C(=O)c2cc(NC(=O)Nc3ccc(C(F)(F)F)cc3)ccc2O1` gave C diff HTS -9.
Screening C[C@@H]1CN([C@@H](C)CO)C(=O)c2cccc(NC(=O)Nc3ccc(C(F)(F)F)cc3)c2O[C@@H]1CN(C)Cc1ccccc1 returned C diff HTS -98*.
CS(=O)(=O)N1CC2(C1)[C@H](c1ccccc1)[C@H](CO)N2CC1CC1 was read as C diff HTS 9.
For COc1ccc2c3c([nH]c2c1)[C@@H](CO)N(C(=O)C1CCC1)CC31CCN(C(=O)c2ccccn2)CC1 the results were C diff HTS 1.
CN(C)C(=O)c1cccc(-c2ccc(C3[C@@H]4CN(Cc5ccc6c(c5)OCO6)C[C@H]3N4)cc2)c1 (some centres undefined) was read as C diff HTS 10.
For O=C(Nc1cc(F)ccc1F)N1CCCCN2[C@H](CO)[C@H](c3ccc(C4=CCCCC4)cc3)[C@@H]2C1 the results were C diff HTS -9.
For O=C(NCC[C@H]1CC[C@@H](NC(=O)C2CC2)[C@H](CO)O1)Nc1ccc(C(F)(F)F)cc1 the results were C diff HTS 20.
For COc1ccccc1C#Cc1ccc2c(c1)O[C@@H](CN(C)Cc1ccccc1)[C@@H](C)CN([C@H](C)CO)S2(=O)=O the results were C diff HTS 9.
`C[C@@H]1CCCCO[C@@H](CN(C)C(=O)c2ccccc2)[C@H](C)CN([C@H](C)CO)C(=O)c2cc(NC(=O)CCCN(C)C)ccc2O1` gave C diff HTS -1.
Screening O=C(Nc1cc(F)ccc1F)N1CCCCN2[C@H](C1)[C@H](c1ccc(C3=CCCCC3)cc1)[C@@H]2CO returned C diff HTS 11.
C/C=C/c1ccc(C2[C@@H]3CN(S(=O)(=O)c4ccccc4)C[C@H]2N3)cc1 (some centres undefined) was read as C diff HTS 1.
`CC(C)NC(=O)N1CCCCN2[C@H](CO)[C@@H](c3ccc(C#Cc4ccccc4F)cc3)[C@H]2C1` gave C diff HTS 41.
`O=C(C[C@@H]1CC[C@H]2[C@@H](COC[C@@H](O)CN2C(=O)Nc2ccc(C(F)(F)F)cc2)O1)NCCc1ccncc1` gave C diff HTS -15.
`O=C(C[C@@H]1CC[C@H]2[C@@H](COC[C@H](O)CN2Cc2ccc(Oc3ccccc3)cc2)O1)Nc1nccs1` gave C diff HTS 35.
Screening O=C(C[C@H]1C=C[C@@H](NC(=O)C2CCOCC2)[C@H](CO)O1)NCc1ccccc1Cl returned C diff HTS 39.
Screening COc1ccc2c3c(n(C)c2c1)[C@@H](CO)N(S(C)(=O)=O)CC31CCN(C(=O)CN(C)C)CC1 returned C diff HTS -2.
`CO[C@H]1CN(C)C(=O)c2cc(NC(=O)Nc3ccc(Cl)c(Cl)c3)ccc2OC[C@H](C)NC[C@@H]1C` gave C diff HTS -97*.
For C[C@@H]1CCCCO[C@H](CN(C)Cc2ccc3c(c2)OCO3)[C@@H](C)CN([C@@H](C)CO)C(=O)c2cc(NC(=O)Nc3ccc(C(F)(F)F)cc3)ccc2O1 the results were C diff HTS -100*.
`C[C@H](CO)N1C[C@H](C)[C@H](CN(C)CC2CCCCC2)OCCCC[C@H](C)Oc2ccc(NC(=O)Nc3ccc(C(F)(F)F)cc3)cc2C1=O` gave C diff HTS -82*.
Screening Cc1ccccc1-c1ccc([C@@H]2[C@@H](CO)N3CCCCN(C(=O)Nc4ccc(F)cc4)C[C@@H]23)cc1 returned C diff HTS 54.
`Cc1ccc(-c2ccc(C3[C@H]4CNC[C@@H]3N4C(=O)Nc3ccc(F)cc3)cc2)cc1` (some centres undefined) gave C diff HTS -75.
`O=C(C[C@H]1CC[C@H](NS(=O)(=O)c2ccccc2)[C@H](CO)O1)N1CCN(c2ccccc2)CC1` gave C diff HTS -3.
O=C(N[C@H]1CC[C@@H](CCNS(=O)(=O)c2ccccc2)O[C@H]1CO)c1cccc(F)c1 was read as C diff HTS 4.
Screening Cc1ccccc1-c1ccc(C2[C@@H]3CN(S(=O)(=O)c4ccccc4)C[C@H]2N3)cc1 (some centres undefined) returned C diff HTS -13.
For CN1C(=O)c2cc(NC(=O)c3cccs3)ccc2OC[C@H]2O[C@H](CC(=O)O)CC[C@H]21 the results were C diff HTS 2.
